Test systems include DU-145 prostate; K-562 leukemia; MALME-3M melanoma; MDA-MB-231 breast; RXF 393 renal; SF-268 CNS; SF-295 CNS; SF-539 CNS; UACC-257 melanoma; M14 melanoma; HCT-15 colon; HT29 colon; SNB-75 CNS; SNB-19 CNS; U251 CNS; PC-3 prostate; SK-MEL-5 melanoma; UACC-62 melanoma; LOX IMVI melanoma; SK-MEL-28 melanoma.
Holding throughout (assay): NCI-60 one-dose screen, 48 h (100 = growth as untreated, 0 = no growth, -100 = all killed)
What all share (settings): 10 µM unless noted

Drawing on PubChem BioAssay (NCI), this text covers growth for 8 molecules.

This is part of a sample that, as a whole, favours compounds with a hit. Of some 83,000 tested, about 20% had one in any assay.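 Compound tested at a single concentration for 48 hours in 96-well plates; a percent growth value below 10 was scored as active.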 Unmarked numbers belong to inactive results. The source made the active and inactive calls.

Turning to `COc1ccc(C2c3[nH]c4ccc(Cl)cc4c3CCN2c2oc(CO)nc2C#N)cc1` (configuration not stated), the growth in the experiment with DU-145 prostate is 57.3%; with K-562 leukemia, 19.5%; with MALME-3M melanoma, 72.1%; with MDA-MB-231 breast, 59.7%; with RXF 393 renal, 62.8%; in the experiment on SF-268 CNS it was 53.6%. For the same molecule, the growth in the experiment on SF-295 CNS was 45.6%; in the experiment with SF-539 CNS it was 40.3%; with UACC-257 melanoma, 67.5%; in the experiment with M14 melanoma, 53.5%; in the experiment on HCT-15 colon, 22.2%; in the experiment on HT29 colon it was 22.9%. Further, the growth was 46.5% with SNB-75 CNS; 51.9% in the experiment on SNB-19 CNS; 38.9% in the experiment with U251 CNS; 41.3% in the experiment with PC-3 prostate; 29.7% in the experiment on SK-MEL-5 melanoma; 39.3% with UACC-62 melanoma. For the same molecule, the growth with LOX IMVI melanoma was 24.2%; in the experiment on SK-MEL-28 melanoma, 60.1%.
Take `O=c1[nH][nH]c(-c2ccc(F)cc2)c1-c1nc2ccccc2s1`: the growth is 104% in the experiment with DU-145 prostate; 98.1% with K-562 leukemia; 84% with MALME-3M melanoma; 85% in the experiment on MDA-MB-231 breast; 99.7% with RXF 393 renal; 98.1% in the experiment on SF-268 CNS. Moreover, the growth in the experiment with SF-295 CNS was 103%; in the experiment with SF-539 CNS it was 94.8%; in the experiment on UACC-257 melanoma it was 107%; in the experiment with M14 melanoma it was 89.1%; in the experiment with HCT-15 colon, 85%; in the experiment with HT29 colon, 110%. Moreover, the growth with SNB-75 CNS was 88.4%; with SNB-19 CNS, 80.5%; in the experiment with U251 CNS, 98.8%; in the experiment with PC-3 prostate, 90.3%; in the experiment with SK-MEL-5 melanoma, 98.8%; in the experiment on UACC-62 melanoma, 81.8%. Further, the growth in the experiment with LOX IMVI melanoma was 93.1%; in the experiment on SK-MEL-28 melanoma, 97.7%.
Turning to `CSc1ccc(/C(=N/N=C(N)N)c2ccc(Cl)cc2)cc1`, the growth with DU-145 prostate is 9.65% (active); in the experiment on K-562 leukemia, 1.76% (active); in the experiment with MALME-3M melanoma, 22.5%; with MDA-MB-231 breast, 7.57% (active); with RXF 393 renal, 16.5%; with SF-268 CNS, 19.3%. For the same molecule, the growth in the experiment on SF-295 CNS was 8.73% (active); in the experiment on SF-539 CNS it was -10.3% (active); in the experiment with UACC-257 melanoma it was 57.8%; in the experiment on M14 melanoma, -90.9% (active); in the experiment on HCT-15 colon, 3.54% (active); in the experiment with HT29 colon it was -30.1% (active). For the same molecule, the growth was 1.16% (active) with SNB-75 CNS; 19.6% in the experiment with SNB-19 CNS; -13.5% (active) with U251 CNS; 8.76% (active) in the experiment with PC-3 prostate; -0.967% (active) in the experiment on SK-MEL-5 melanoma; 7.53% (active) with UACC-62 melanoma. For the same molecule, the growth is -42.5% (active) with LOX IMVI melanoma and 48.8% with SK-MEL-28 melanoma.
On to `COc1cccc2c1[C@H](OC)[C@]13O[C@@]1(C2=O)[C@H](O)[C@H](C)[C@@](O)(C(=O)[C@@H]1O[C@H]1C)[C@@H]3O`, for which the growth in the experiment with DU-145 prostate is -20.6% (active); in the experiment on K-562 leukemia, -27% (active); in the experiment on MALME-3M melanoma it was -56.7% (active); in the experiment with MDA-MB-231 breast, -1.86% (active); in the experiment with RXF 393 renal, -77.3% (active); in the experiment with SF-268 CNS, -24.7% (active). Moreover, the growth is -21.8% (active) in the experiment on SF-295 CNS; -29% (active) with SF-539 CNS; -28.3% (active) in the experiment with UACC-257 melanoma; -89.7% (active) with M14 melanoma; -14.8% (active) with HCT-15 colon; -28.9% (active) with HT29 colon. In addition, the growth with SNB-75 CNS was -61.7% (active); in the experiment with SNB-19 CNS, 1.38% (active); in the experiment with U251 CNS it was -13.3% (active); with PC-3 prostate it was -19.4% (active); with SK-MEL-5 melanoma, -97.7% (active); with UACC-62 melanoma it was -45.5% (active). In the experiment on SK-MEL-28 melanoma, the growth was -10.4% (active).
For `O=c1oc2ccc(-c3ccc(F)cc3F)cc2c(=O)n1-c1ccc(Br)cc1F`, the growth was 85.2% with DU-145 prostate; 45.4% in the experiment on K-562 leukemia; 61.5% with MALME-3M melanoma; 87% in the experiment on MDA-MB-231 breast; 80.8% in the experiment on RXF 393 renal; 58.6% in the experiment on SF-268 CNS. Moreover, the growth in the experiment on SF-295 CNS is 77.6%; in the experiment on SF-539 CNS, 74.3%; in the experiment with UACC-257 melanoma it was 48.1%; with M14 melanoma, 80.7%; with HCT-15 colon it was 47.4%; in the experiment with HT29 colon, 109%. Besides, the growth is 73.9% in the experiment with SNB-75 CNS; 71.7% in the experiment on SNB-19 CNS; 64% with U251 CNS; 78.9% with PC-3 prostate; 15% with SK-MEL-5 melanoma; 21.1% with UACC-62 melanoma. Further, the growth with SK-MEL-28 melanoma is 77.3%.
For the molecule `CC1CC(=O)C2=C(C1)Nc1ccc(Br)cc1CC2c1c[nH]c2ccc(Br)cc12` (configuration not stated), the growth is 71.6% with DU-145 prostate; 21.6% in the experiment on K-562 leukemia; 59.3% with MALME-3M melanoma; 68.8% in the experiment on MDA-MB-231 breast; 69% with RXF 393 renal; 67.8% in the experiment with SF-268 CNS. In addition, the growth in the experiment with SF-295 CNS was 4.8% (active); in the experiment with SF-539 CNS it was 54.8%; in the experiment on UACC-257 melanoma, 67.9%; in the experiment on M14 melanoma, 29%; in the experiment with HCT-15 colon, 27.1%; with HT29 colon it was 11.1%. Also, the growth with SNB-75 CNS is -7.47% (active); in the experiment with SNB-19 CNS it was 54.7%; in the experiment on U251 CNS, 53.1%; in the experiment on PC-3 prostate, 31.3%; with SK-MEL-5 melanoma it was 66.1%; in the experiment on UACC-62 melanoma, 42.1%. The growth was 34.9% in the experiment with LOX IMVI melanoma and 57.2% in the experiment with SK-MEL-28 melanoma.
With `COc1ccc(Cn2cc(C#N)c(N)c2C(C)=O)cc1`, the growth in the experiment with DU-145 prostate was 107%; in the experiment with K-562 leukemia, 103%; with MALME-3M melanoma it was 102%; in the experiment on MDA-MB-231 breast, 94.8%; with RXF 393 renal, 102%; with SF-268 CNS, 96.5%. For the same molecule, the growth in the experiment on SF-295 CNS is 110%; in the experiment with SF-539 CNS, 99.5%; in the experiment with UACC-257 melanoma, 106%; with M14 melanoma, 110%; in the experiment with HCT-15 colon it was 98.5%; in the experiment with HT29 colon, 112%. Further, the growth with SNB-75 CNS is 84.5%; in the experiment on SNB-19 CNS, 85.8%; with U251 CNS, 109%; with PC-3 prostate, 105%; in the experiment on SK-MEL-5 melanoma, 100%; in the experiment on UACC-62 melanoma, 87.1%. Also, in the experiment with SK-MEL-28 melanoma, the growth is 109%.
Consider `Cc1ccc(NC(=O)/C=C/c2ccc(OCCCOc3ccc4c(C)cc(=O)oc4c3)cc2)cc1`, for which the growth in the experiment with DU-145 prostate is 60.6%; in the experiment on K-562 leukemia it was 90.7%; in the experiment with MALME-3M melanoma, 44.8%; with MDA-MB-231 breast, 54.6%; in the experiment on RXF 393 renal it was 44.1%; with SF-268 CNS, 39.1%. Besides, the growth in the experiment on SF-295 CNS was 50.1%; in the experiment on SF-539 CNS it was 57.8%; with UACC-257 melanoma it was 69.8%; in the experiment with M14 melanoma it was 88.3%; in the experiment with HCT-15 colon, 85.5%; in the experiment on HT29 colon, 71.3%. The growth was -6.2% (active) in the experiment with SNB-75 CNS; 38.2% in the experiment with SNB-19 CNS; 71.6% in the experiment on U251 CNS; 74.5% with PC-3 prostate; 76.9% with SK-MEL-5 melanoma; 93% in the experiment on UACC-62 melanoma. Moreover, the growth in the experiment on LOX IMVI melanoma is 68.8%; in the experiment with SK-MEL-28 melanoma it was 59.9%.
